39 compounds from PubChem BioAssay (NCI) can be followed below.

SMILES strings stand for the structures. Where “and” joins values, the source holds several entries; their conditions need not be identical. Identical values can stand only once. Compounds without any hit were thinned out: in the full panel of roughly 83,000, 20% have a hit.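 Interpretation: 100, growth as untreated; towards 0, rising growth inhibition; 0, no net growth; 0 to -100, cell death. Compounds scoring below 10 were considered active.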 The source holds several records for some structures; these can differ, active in one and inactive in another. Calls of active or inactive are those of the source.

In this assay the test system is HL-60(TB) leukemia. The experiment in a line: NCI-60 one-dose screen, 48 h (100 = growth as untreated, 0 = no growth, -100 = all killed). The note with it: 10 µM unless noted.
With `CCOC(=O)c1c(NC(=O)C2CCCCC2C(=O)O)sc2c1CCCC2` (centres undefined), the growth is 102% (inactive).
Regarding `CC(C)(C)NC(C1=CC(C)(C)c2ccccc2C1=O)c1ccccc1` (centres undefined), the growth is -45.2% (active).
Then `O=C(N/N=C/c1cccc2ccccc12)C1CC1`, with 71.3% (inactive) and 95.7% (inactive); and `Nc1nc(-c2cc3ccccc3o2)cc(=O)c(=O)[nH]1`, with 107% (inactive).
For the compound `Cc1cc(C)c(CC(=O)O)c(C)c1`, the growth is 97.3% (inactive).
Then `Brc1ccc2[nH]cc(-c3nonc3-c3c[nH]c4ccccc34)c2c1`, with 67.3% (inactive); and `OC(c1cc(-c2ccc(C(F)(F)F)cc2)nc(C(F)(F)F)c1)C1CCCCN1` (centres undefined), with -47.6% (active) and -72.8% (active) and 36.6% (inactive); and `O=C(CSc1nc2sc3c(c2c(=O)n1-c1ccccc1)CCCCC3)N/N=C/c1ccc(F)cc1`, with 110% (inactive).
Then `C=C1C(=O)O[C@H]2[C@H]1CC/C(COC(=O)C(=O)c1cn(C)c3ccc(Cl)cc13)=C\CC[C@@]1(C)O[C@@H]21`, with -35.1% (active); and `C/C(=C(/c1ccc(Cl)cc1)c1ccc(OCCN2CCCC2)cc1)c1ccc(Cl)cc1`, with 69.5% (inactive).
Then `CS(=O)(=O)OCCN(CCOS(C)(=O)=O)c1ccc(/C=N/Nc2ccc([N+](=O)[O-])cc2[N+](=O)[O-])cc1`, with 71.6% (inactive); and `COC(=O)[C@]1(C)CCC[C@]2(C)[C@H]3C[C@H]4C(C(C)C)=C[C@]3(CC[C@H]21)[C@@H]1C(=O)N(CCC#N)C(=O)[C@@H]14`, with 44.4% (inactive).
On to `N#CC(C#N)=NO`, for which the growth is 104% (inactive).
Then `COc1ccc2c(c1)C(C)Cc1c(N(C)C)ncnc1N2C` (centres undefined), with -4.85% (active); and `O=C(OCC1CC2(Cl)C(Cl)=C(Cl)C1(Cl)C2(Cl)Cl)C1C(C(=O)OCC2CC3(Cl)C(Cl)=C(Cl)C2(Cl)C3(Cl)Cl)C2(Cl)C(Cl)=C(Cl)C1(Cl)C2(Cl)Cl` (centres undefined), with 89.3% (inactive).
Then `Cc1cc(Cl)nc(N(CCCNc2ccnc3cc(Cl)ccc23)Cc2cccs2)n1`, with -41.4% (active); and `COc1cccc(C2C(C#N)=C(N)Oc3cc(N)ccc32)c1` (centres undefined), with -19% (active).
Consider `CNC(=O)c1cc(Oc2ccc3nc(NC(C)=O)sc3c2)ccn1`, for which the growth is 98.9% (inactive).
Then `Nc1ccc(S(=O)(=O)Nc2ncccn2)cc1`, with 105% (inactive); and `Cc1cnc(C(=O)NNc2nc3sc4c(c3c(=O)n2C)C(C)CCC4)cn1` (centres undefined), with -32.3% (active).
With `NC(N)=N/N=C(/c1ccccc1)c1ccc(Cl)cc1`, the growth was 105% (inactive).
Then `COc1ccc(/C=C/c2nnc(/C=C/c3ccc(OC)c(OC)c3)o2)cc1OC`, with 12.1% (inactive).
Then `CCOC(=O)c1sc2ncnc(Nc3ccc4c(cnn4C(=O)Nc4ccc(C)c(Cl)c4)c3)c2c1C`, with 95.3% (inactive); and `COc1ccc2nc(NC(=O)CSc3nnc4n3S(=O)(=O)c3ccccc3N4c3ccccc3)sc2c1`, with -83.2% (active).
Then `Nc1nc2c([nH]1)c1[nH]c3ccccc3c1c1[nH]c3ccccc3c21`, with 25.5% (inactive).
As for `Nc1cc2ccccc2c(O)c1O`, the growth is 4.42% (active).
For `CN(Cc1cc(Cl)cc(Cl)c1O)Cc1cc(Cl)cc(Cl)c1O`, the growth is 53.1% (inactive).
Take `Cc1cccc(Cl)c1NC(=O)c1ccc2nc(NC(=O)NC3CC(C)(C)NC(C)(C)C3)sc2c1`: the growth is 110% (inactive).
Consider `O=C(O)c1cn(C2CC2)c2cc(N3CCN(C(=O)N(c4ccccc4)c4nc(-c5ccccc5)cs4)CC3)c(F)cc2c1=O`, for which the growth was -39.9% (active).
Then `O=C(/C=C/C=C/c1ccccc1)c1ccco1`, with -38.2% (active).
Then `C=C1CC[C@@H]2[C@](C)(COC(C)=O)[C@H](OC(C)=O)CC[C@@]2(C)[C@@H]1CC(Sc1ccccc1)C1=CCOC1=O` (some centres undefined), with -46.5% (active); and `C/C(=C\C(=N\N=C(N)N)c1ccc(Cl)cc1)c1ccc(Cl)cc1`, with -68% (active); and `CNC(=O)c1ccc(Nc2ncc(C(F)(F)F)c(NCc3nccnc3N(C)S(C)(=O)=O)n2)cc1`, with -32.1% (active).
Then `NC(=O)CSc1oc(-c2ccccc2)nc1S(=O)(=O)c1ccc(Br)cc1`, with 82.1% (inactive).
Take `COc1ccc(C2CC(c3ccc(Nc4nc(Nc5ccccc5)nc(Nc5ccccc5)n4)cc3)=NN2C(C)=O)cc1` (centres undefined): the growth is 95.1% (inactive).
Then `O=C(N/N=C/c1ccccc1)C(Oc1ccccc1)c1ccccc1` (centres undefined), with 109% (inactive).
Then `CC(=O)Nc1ccc2cc3ccc(NC(C)=O)cc3nc2c1`, with 131% (inactive) and 96.4% (inactive).
Take `COc1cc2c(c(OC)c1OC)-c1ccc(OC)c(=O)cc1[C@@H](NC(=O)CCl)CC2`: the growth is -7.51% (active).
Then `CCOC(=O)CNC(=O)CCCCSc1ncnc2nc[nH]c12`, with 91.1% (inactive).
